# Laboratory results: the supplement of paper PMC10037445
# Whole data set: some 2,900 compounds, median “IRF Lucia reporter activity, fold change vs agonist alone” near 0.9, cut for the highest 2% near 2.8. For the sample, the highest values were picked, then their nearest neighbours and some compounds at random.
# What was measured:
# RAW-Dual [1] = assay: IRF Lucia reporter activity, fold change vs agonist alone; higher = enhanced IRF activity; details: agonist: MPLA (TLR4) […]
# In short: (§1)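 RAW-Dual macrophages (50,000 cells/well in DMEM, 384-well plates) received 50 nL of library stock by pin tool, then a PRR agonist 1 h later, and were kept at 37 °C, 5% CO2. After 20 hours, supernatant was read for IRF by QuantiLuc luminescence and for NF-κB by QuantiBlue absorbance at 620 nm. Reporter activity is fold change over agonist-alone wells. Cytotoxic wells had IncuCyte confluency below 70% of agonist controls in both mask sets.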
# RAW-Dual [2] = assay: IRF Lucia reporter activity, fold change vs agonist alone; cytotoxicity flag (confluency mask): cytotoxic (confluency <70% of control); higher = enhanced IRF activity
# In short: as §1
# RAW-Dual [3] = assay: IRF Lucia reporter activity, fold change vs agonist alone; cytotoxicity flag (confluency mask): not cytotoxic; higher = enhanced IRF activity
# In short: as §1
# [4] = library stock concentration (final ~1000-fold dilution): 10 mM, cytotoxicity flag (confluency mask): cytotoxic (confluency <70% of control)
# [5] = agonist: 3'3'-cGAMP (STING) 10 ug/mL
# [6] = library stock concentration (final ~1000-fold dilution): 10 mM, cytotoxicity flag (confluency mask): not cytotoxic
smiles,measurement,setting,value
Cn1cncc1C(N)(c1ccc(Cl)cc1)c1ccc2c(c1)c(-c1cccc(Cl)c1)cc(=O)n2C (stereo unspecified),IRF Lucia reporter activity,RAW-Dual [1]; [4],0.481
Cn1cncc1C(N)(c1ccc(Cl)cc1)c1ccc2c(c1)c(-c1cccc(Cl)c1)cc(=O)n2C (stereo unspecified) (library stock concentration (final ~1000-fold dilution): 10 mM),IRF Lucia reporter activity,RAW-Dual [2]; [5],0.374
same,IRF Lucia reporter activity,RAW-Dual [2]; agonist: LPS (TLR4) 0.1 ug/mL,0.641
COC(=O)NC(C(=O)N1CC2(CC2)CC1c1ncc(-c2ccc3c(c2)C(F)(F)c2cc(-c4ccc5nc(C6C7CCC(C7)N6C(=O)C(NC(=O)OC)C(C)C)[nH]c5c4)ccc2-3)[nH]1)C(C)C (stereo unspecified) (library stock concentration (final ~1000-fold dilution): 10 mM),IRF Lucia reporter activity,RAW-Dual [3]; [5],0.913
same,IRF Lucia reporter activity,RAW-Dual [3]; agonist: LPS (TLR4) 0.1 ug/mL,1.23
COC(=O)NC(C(=O)N1CCCC1c1ncc(-c2ccc(-c3ccc(-c4cnc(C5CCCN5C(=O)C(NC(=O)OC)C(C)C)[nH]4)cc3)cc2)[nH]1)C(C)C.Cl.Cl (stereo unspecified),IRF Lucia reporter activity,RAW-Dual [1]; [6],5.97
COCC1CC(c2ncc(-c3ccc4c(c3)COc3cc5c(ccc6[nH]c(C7CCC(C)N7C(=O)C(NC(=O)OC)C(C)C)nc65)cc3-4)[nH]2)N(C(=O)C(NC(=O)OC)c2ccccc2)C1 (stereo unspecified) (library stock concentration (final ~1000-fold dilution): 10 mM),IRF Lucia reporter activity,RAW-Dual [3]; [5],0.767
same,IRF Lucia reporter activity,RAW-Dual [3]; agonist: LPS (TLR4) 0.1 ug/mL,0.91
COC(=O)NC(C(=O)N1CCCC1c1ncc(-c2ccc(-c3ccc(-c4cnc(C5CCCN5C(=O)C(NC(=O)OC)C(C)C)[nH]4)cc3)cc2)[nH]1)C(C)C (stereo unspecified) (library stock concentration (final ~1000-fold dilution): 10 mM),IRF Lucia reporter activity,RAW-Dual [3]; [5],1.04
same,IRF Lucia reporter activity,RAW-Dual [3]; agonist: LPS (TLR4) 0.1 ug/mL,4.15
COC(=O)NC(C(=O)N1CCCC1c1ncc(-c2ccc(-c3ccc(-c4cnc(C5CCCN5C(=O)C(NC(=O)OC)C(C)C)[nH]4)cc3)cc2)[nH]1)C(C)C.Cl.Cl (stereo unspecified) (library stock concentration (final ~1000-fold dilution): 10 mM),IRF Lucia reporter activity,RAW-Dual [3]; [5],0.948
same,IRF Lucia reporter activity,RAW-Dual [3]; agonist: LPS (TLR4) 0.1 ug/mL,7.56
COC(=O)NC(C(=O)N1CCCC1c1ncc(-c2ccc3c(c2)OC(c2ccccc2)n2c-3cc3cc(-c4cnc(C5CCCN5C(=O)C(NC(=O)OC)C(C)C)[nH]4)ccc32)[nH]1)C(C)C (stereo unspecified) (library stock concentration (final ~1000-fold dilution): 10 mM),IRF Lucia reporter activity,RAW-Dual [3]; [5],1.07
same,IRF Lucia reporter activity,RAW-Dual [3]; agonist: LPS (TLR4) 0.1 ug/mL,1.16
COC(=O)NC(C(=O)N1CCCC1C(=O)Nc1ccc(C2CCC(c3ccc(NC(=O)C4CCCN4C(=O)C(NC(=O)OC)C(C)C)cc3)N2c2ccc(C(C)(C)C)cc2)cc1)C(C)C (stereo unspecified),IRF Lucia reporter activity,RAW-Dual [1]; [6],0.973
COC(=O)NC(C(=O)N1CCCC1c1ncc(-c2ccc(-c3ccc(-c4cnc(C5CCCN5C(=O)C(NC(=O)OC)C(C)C)[nH]4)cc3)cc2)[nH]1)C(C)C (stereo unspecified),IRF Lucia reporter activity,RAW-Dual [1]; [6],3.26
COC(=O)NC(C(=O)N1CCCC1C(=O)Nc1ccc(C2CCC(c3ccc(NC(=O)C4CCCN4C(=O)C(NC(=O)OC)C(C)C)cc3)N2c2ccc(C(C)(C)C)cc2)cc1)C(C)C (stereo unspecified) (library stock concentration (final ~1000-fold dilution): 10 mM),IRF Lucia reporter activity,RAW-Dual [3]; [5],0.995
same,IRF Lucia reporter activity,RAW-Dual [3]; agonist: LPS (TLR4) 0.1 ug/mL,1.21
COCC1CC(c2ncc(-c3ccc4c(c3)COc3cc5c(ccc6[nH]c(C7CCC(C)N7C(=O)C(NC(=O)OC)C(C)C)nc65)cc3-4)[nH]2)N(C(=O)C(NC(=O)OC)c2ccccc2)C1 (stereo unspecified),IRF Lucia reporter activity,RAW-Dual [1]; [6],0.857
COC(=O)NC(C(=O)N1CC2(CC2)CC1c1ncc(-c2ccc3c(c2)C(F)(F)c2cc(-c4ccc5nc(C6C7CCC(C7)N6C(=O)C(NC(=O)OC)C(C)C)[nH]c5c4)ccc2-3)[nH]1)C(C)C (stereo unspecified),IRF Lucia reporter activity,RAW-Dual [1]; [6],0.979
COC(=O)NC(C(=O)N1CCCC1c1ncc(-c2ccc3c(c2)OC(c2ccccc2)n2c-3cc3cc(-c4cnc(C5CCCN5C(=O)C(NC(=O)OC)C(C)C)[nH]4)ccc32)[nH]1)C(C)C (stereo unspecified),IRF Lucia reporter activity,RAW-Dual [1]; [6],1.01
NC(=O)C(CCC(F)(F)F)N(Cc1ccc(-c2ncon2)cc1F)S(=O)(=O)c1ccc(Cl)cc1 (stereo unspecified) (library stock concentration (final ~1000-fold dilution): 10 mM),IRF Lucia reporter activity,RAW-Dual [3]; [5],0.94
same,IRF Lucia reporter activity,RAW-Dual [3]; agonist: LPS (TLR4) 0.1 ug/mL,1.56
NC(=O)C(CCC(F)(F)F)N(Cc1ccc(-c2ncon2)cc1F)S(=O)(=O)c1ccc(Cl)cc1 (stereo unspecified),IRF Lucia reporter activity,RAW-Dual [1]; [6],1.3
CC1COCCN1c1cc(C2(S(C)(=N)=O)CC2)nc(-c2ccnc3[nH]ccc23)n1 (stereo unspecified) (library stock concentration (final ~1000-fold dilution): 10 mM),IRF Lucia reporter activity,RAW-Dual [3]; [5],0.193
same,IRF Lucia reporter activity,RAW-Dual [3]; agonist: LPS (TLR4) 0.1 ug/mL,1.39
COc1cc(C=CC(=O)OCC[N+](C)(C)C)cc(OC)c1O (library stock concentration (final ~1000-fold dilution): 10 mM),IRF Lucia reporter activity,RAW-Dual [3]; [5],0.894
same,IRF Lucia reporter activity,RAW-Dual [3]; agonist: LPS (TLR4) 0.1 ug/mL,1.04
O=c1cc(N2CCOCC2)oc2c(-c3cccc4c3sc3ccccc34)cccc12 (library stock concentration (final ~1000-fold dilution): 2 mM),IRF Lucia reporter activity,RAW-Dual [3]; [5],0.548
same,IRF Lucia reporter activity,RAW-Dual [3]; agonist: LPS (TLR4) 0.1 ug/mL,7.23
O=c1cc(N2CCOCC2)oc2c(-c3ccccc3)cccc12,IRF Lucia reporter activity,RAW-Dual [1]; [4],0.627
O=c1cc(N2CCOCC2)oc2c(-c3cccc4c3sc3ccccc34)cccc12,IRF Lucia reporter activity,"RAW-Dual [1]; library stock concentration (final ~1000-fold dilution): 2 mM, cytotoxicity flag (confluency mask): not cytotoxic",2.7
O=c1nc(N2CCOCC2)oc2c(-c3cccc4c3sc3ccccc34)cccc12 (library stock concentration (final ~1000-fold dilution): 10 mM),IRF Lucia reporter activity,RAW-Dual [3]; [5],0.298
same,IRF Lucia reporter activity,RAW-Dual [3]; agonist: LPS (TLR4) 0.1 ug/mL,1.03
O=c1cc(N2CCOCC2)oc2c(-c3ccccc3)cccc12 (library stock concentration (final ~1000-fold dilution): 10 mM),IRF Lucia reporter activity,RAW-Dual [2]; [5],0.353
same,IRF Lucia reporter activity,RAW-Dual [2]; agonist: LPS (TLR4) 0.1 ug/mL,0.393
